Data on 40 molecules can be found in PubChem BioAssay (NCI).

About 83,000 compounds went through this panel and 20% of them were active in at least one assay; those are over-represented in the sample as a whole.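 Step 1: grow cells in 96-well plates. Step 2: add test compound at a single concentration. Step 3: incubate 48 h. Step 4: record percent growth.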 Activity calls are given as the source filed them.

The subject of this test is NCI-H226 lung. Put plainly: NCI-60 one-dose screen, 48 h (100 = growth as untreated, 0 = no growth, -100 = all killed). The note with it: 10 µM. On the procedure: Growth inhibition of the NCI-H226 human Non-Small Cell Lung tumor cell line is measured as a screen for anti-cancer activity. Cells are grown in 96 well plates and exposed to the test compound for 48 hours. Compounds are tested at a single concentration, which is 10^-5 M for most compounds. The reported endpoint is percent growth (GI% or GIPRCNT), where numbers from 0 - 100% represent growth inhibition, and numbers from -100% - 0 represent cell death. For example, a value of 40 represents 60% growth inhibition. A value of 0 means no net growth occurred over the course of the experiment. A value of -40 indicates 40% of cells at the beginning of the experiment died by the end of the experiment. A value of -100 means all cells are dead at the end of the experiment.
NCI-60 Human Tumor Cell Lines Screen was performed using the standard one-dose NCI protocol, which is described in more detail at https://dtp.cancer.gov/discovery_development/nci-60/default.htm.
Compounds with GIPRCNT values below 10 were considered active. Activity score was based on GIPRCNT using the following formula: […]
Score is 0 for GIPRCNT values of 100 or above, 50 for GIPRCNT values of 0, and 100 for GIPRCNT values of -100.
`O=c1[nH]c2ccc(Cl)cc2cc1CSc1ccc(Nc2nccc(-c3ccc4ccccc4c3)n2)cc1`: the growth is 50.5% (inactive). Turning to `C=CC(=O)Nc1ccc(C(=O)/C=C/c2ccc(N(C)CCF)cc2)c(O)c1`, the growth is -11% (active). Under `Cc1cccc2cc(-c3cc(-c4ccccc4)nc(=O)[nH]3)c(Cl)nc12` stands 75.7% (inactive). Next, `CC(=O)c1ccc(NC(=O)NCn2c(=O)[nH]c3ccccc3c2=O)cc1`: 87.3% (inactive); `CCCS(=O)(=O)c1oc(-c2ccc(F)cc2)nc1S(=O)(=O)c1ccc(F)cc1`: 64.7% (inactive); `Cc1cccc(NC(=O)CSc2nc3ccc(F)cc3c(=O)n2-c2ccc(Cl)cc2)c1C`: 21.5% (inactive). For the molecule `O=C(NC(=S)N1CCN(c2ncnc3c2cnn3-c2ccccc2)CC1)c1ccc(Cl)cc1`, the growth was 52.3% (inactive).

With `Cc1cc(=O)oc2cc(OCCCCOc3ccc(/C=C/C(=O)Nc4ccc(F)c(Cl)c4)cc3)ccc12`, the growth is 95.9% (inactive).

Regarding `COc1cnc2c(c1)C(=O)c1c-2n(CCCNCCO)c(=O)c2cc(OC)c(OC)cc12`, the growth was 15.4% (inactive). Turning to `C=C(C)[C@@H]1CC[C@]2(C(=O)OC)CC[C@]3(C)[C@H](CC[C@@H]4[C@@]5(C)CC[C@H](N)C(C)(C)[C@@H]5CC[C@]43C)[C@@H]12`, the growth is -89.3% (active).

As for `O=C1Nc2cc(-c3ccc(NC(=O)c4cccs4)cc3)ccc2/C1=C/c1ccc[nH]1`, the growth is 40.4% (inactive). Next, `COc1ccc(C(=O)/C=C/c2cc(C(F)(F)F)cc(C(F)(F)F)c2)cc1S(N)(=O)=O`: -69.7% (active); `COc1ccc2[nH]cc(/C=N/Nc3cccc(Cl)n3)c2c1`: 48.4% (inactive).

For `COc1ccc2c(c1)N=C(C(=O)O)/C2=C/c1sc(Nc2ccc(O)cc2)nc1O`, the growth was 54.8% (inactive). Turning to `COc1ccc(-c2nc(S(=O)(=O)c3ccccc3)c(S(C)(=O)=O)o2)cc1`, the growth is 74.5% (inactive). Next, `O=C(O)CCCCCCCCCCN1C(=O)/C(=C/c2cnc(-c3ccccc3)s2)SC1=S`: 103% (inactive); `O=c1[nH]c2ccc(Cl)cc2cc1CSc1ccc(Nc2nccc(-c3ccc(Cl)cc3)n2)cc1`: 66% (inactive); `CCN(CC)CCOc1ccc(C(=C(C)c2ccccc2)c2ccc(OCCN(CC)CC)cc2)cc1`: 71% (inactive).

For the molecule `O=C(CSc1nnc(-c2c[nH]c3ccccc23)n1-c1ccccc1)c1ccc(Cl)cc1`, the growth is 17.6% (inactive).

In the case of `Cc1cc(C)cc(Oc2cccc(-c3c(C)nnn3C3CCN(CCN(C)C)CC3)n2)c1`, the growth was 5.11% (active). Under `O=C(NO)c1ccc(-c2nc3ccc4[nH]ncc4c3c3c2CCCC3)cc1` stands -28.8% (active); under `O=c1c2ccccc2nc(COc2ccccc2)n1/N=C/c1ccc(N2CCOCC2)cc1`, 37.9% (inactive); under `COc1ccc(-c2nc(Nc3ccccc3S(N)(=O)=O)c3ccccc3n2)cc1`, -43% (active). Next, `Cc1cc(C(F)(F)F)ccc1C(=O)Nc1sc2c(c1C#N)CCC(=O)C2`: -13% (active); `COc1ccc(C(=O)Nc2ccc(-c3ccc4c(c3)NC(=O)/C4=C\c3ccc[nH]3)cc2)cc1`: -4.15% (active). Regarding `Nc1nc(Nc2ccc(Cl)cc2)nn1Cc1cccc(Br)c1`, the growth was 41.5% (inactive). Take `Cc1ccc(/C=C/C(=O)c2ccc(S(=O)(=O)NCCNc3nc(Nc4ccc(F)cc4)nc(N(C)C)n3)cc2)cc1`: the growth was -1.6% (active). Consider `O=C1Nc2ccc(Cl)cc2/C1=C/c1cccc(OCc2ccccn2)c1`, for which the growth was -21.3% (active). For `O=C1Nc2cc(Cl)ccc2/C1=C/c1cccc(OCc2ccccc2)c1`, the growth was 21.9% (inactive). Take `O=C(Nc1ccc(OCC(=O)c2ccccc2)cc1)Nc1ccc(Cl)c(C(F)(F)F)c1`: the growth is 8.87% (active).

For `CN(C)c1ccc(/C=C/c2nc3ccccc3c(=O)n2CC(=O)Nc2ccccc2)cc1`, the growth was -6.92% (active). Under `COc1ccc([C@H]2C(C(=O)c3ccc(Cl)cc3)C3(N[C@@H]2c2ccccc2)C(=O)Nc2ccc(Cl)cc23)cc1` (stereo not given in full) stands -56.4% (active); under `O=c1oc2ccc(-c3ccc(F)cc3F)cc2c(=O)n1-c1ccc(F)c(Cl)c1`, -24.8% (active); under `O=C(Nc1cccc([N+](=O)[O-])c1)Nc1cccc([N+](=O)[O-])c1`, 74.4% (inactive).

Regarding `C[C@H]1[C@H](C)CC[C@]2(COC(=O)CCC(=O)NCC#CCN3CCNCC3)CC[C@]3(C)C(=CC[C@@H]4[C@@]5(C)CCCNC(C)(C)[C@@H]5CC[C@]43C)[C@H]12`, the growth is 75.6% (inactive). Regarding `COc1cccc2nc(Nc3ccc(F)c(NC(=O)c4ccc(CN5CCN(C)CC5)c(C(F)(F)F)c4)c3)ccc12`, the growth was 17% (inactive). As for `O=C(NO)c1ccc(CNC(=O)[C@H]2Cc3c([nH]c4ccccc34)[C@H](c3ccc(Cl)cc3)N2)cc1`, the growth is 28.2% (inactive).

On to `Brc1ccc(/C=N/Nc2ncnc3sc4c(c23)CCN(Cc2ccccc2)C4)cc1`, for which the growth was 3.93% (active).

With `Clc1ccc2c(N/N=C/c3c[nH]c4ccc(Br)cc34)ccnc2c1`, the growth was -64.4% (active). With `Cc1cc(=O)oc2cc(OCCCCOc3ccc(/C=C/C(=O)Nc4cccc(Cl)c4)cc3)ccc12`, the growth is 35.9% (inactive).
